Laboratory results: PubChem BioAssay AID1578 (Sanford-Burnham Center for Chemical Genomics, 2009)
Values joined by “and” are separate entries in the source; they are usually repeats but may differ in a detail not shown here. Equal entries are not always repeated. The campaign covered roughly 290,000 compounds. About 3,000 (1%) were called active. No stated cut-off is given here; in the data, active means inhibition mostly above about 36% (no sharp cut-off); inactive means mostly below about 34%. What follows is part of a selection rich in actives, with near analogues and random picks from the rest.

Assay: inhibition of NOD1-driven NF-kB reporter – cell-based, luminescence, uHTS, primary screen (AID 1578);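 further: HEK-293T reporter cells stimulated with the NOD1 agonist gamma-tri-DAP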
Settings: NOD1-driven NF-kB luciferase reporter cells, at 4 µM, stronger effect = higher value

SMILES	inhibition
CCOc1ccc(C(=O)Nc2nnc(S(=O)(=O)N3CCCCC3)s2)cc1	2.6% (inactive)
COc1ccc(CCN2C(=NC(=O)C(C)C)SC3CS(=O)(=O)CC32)cc1OC (stereo not given)	-10.6% (inactive)
COc1ccc(CC(=O)NC(C)c2nnc(SCCOc3ccc(OC)cc3)n2C)cc1 (stereo not given)	-0.8% (inactive)
NS(=O)(=O)c1cccc(NC(=O)COC(=O)CCSc2ccccc2)c1	-26.8% (inactive)
CCOC(=O)c1[nH]c(C)c(CN(CCc2ccc(OC)c(OC)c2)C(=O)CCCC(=O)O)c1C	-27.8% (inactive)
COCCn1c(C)cc(C(=O)CSc2nnc(C)s2)c1C	77.8% (active)
CCC(=O)NC(=S)Nc1ccccc1C(=O)NC1CCCCC1	-10.9% (inactive)
CSC1=N/C(=C\c2ccccc2Cl)C(=O)N1N(C)C	0.8% (inactive)
CCn1c(-c2ccccc2)c(C(=O)CC#N)c2ccccc21	-39.5% (inactive)
CC(=O)Nc1ncnc2c1c(-c1ccc(Cl)cc1)nn2C(C)(C)C	39.6% (inactive)
CCC1=Nc2cc(C(=O)NCC3CCCO3)ccc2Sc2ccc(Cl)cc21 (stereo not given)	1% (inactive)
C=CCC1(CC=C)CCCN1C(=O)c1cc(COc2cccc(OC)c2)on1	0.2% (inactive)
O=C(Nc1cccnc1)c1cccc(S(=O)(=O)N2CCOCC2)c1	-21% (inactive)
CCCCNS(=O)(=O)c1ccc2nc(SCC(=O)c3ccc(C#N)cc3)[nH]c2c1	-14.8% (inactive)
COc1ccc(-n2c(C)c(C(C)=O)c(C(C)=O)c2C)cc1OC	-0.8% (inactive)
O=C(Nc1nnc(C(F)(F)F)s1)c1ccc(Br)s1	84% (active)
COc1cc(C2NC(=O)NC(C)=C2C(C)=O)cc(OC)c1OC (stereo not given)	54.9% (active)
CCOCCn1c(=NC(=O)/C=C/c2ccccc2Cl)sc2cc(NC(C)=O)ccc21	18.1% (inactive)
CCn1c(CNc2ccc(Cl)cc2)nnc1SCC#N	-48.7% (inactive)
Cc1cccc(C)c1NC(=O)CSc1nnc([C@@H]2CCCN2C(=O)OC(C)(C)C)o1	-0.7% (inactive)
COC(=O)c1ccc(C(=O)OC)c(NC2=NS(=O)(=O)c3ccccc32)c1	-20.3% (inactive)
COc1ccc2c(c1)c(CC(=O)Nc1ccc(C)cc1)c(C)n2C(=O)c1ccc(Cl)cc1	24.5% (inactive)
O=C(Nc1cccnc1Oc1ccc(Cl)cc1)c1cccc2ccccc12	-9.2% (inactive)
COc1ccc(C(=O)NNC(=O)CN2CCC(n3nnc4cc(C)ccc43)CC2)cc1	-14.9% (inactive)
CC(=O)Nc1ccc(S(=O)(=O)NCc2ccc(C)cc2)cc1	2.4% (inactive)

SMILES	inhibition
C=C1CCC[C@]2(C)C[C@H]3OC(=O)C(CN[C@@H](C)c4ccccc4)[C@H]3CC12 (stereo not given in full)	-16.5% (inactive)
CCOCCCNC(=S)Nc1ccc2nc(N3CCOCC3)cc(C)c2c1	-4% (inactive)
Cc1ccc(NC(=S)NC(NC(=O)N(C)C)C(Cl)(Cl)Cl)cc1 (stereo not given)	-18.2% (inactive)
N#CC(C#N)=C1C=CC=CN1/C(=C\c1ccco1)C(=O)c1ccc(Cl)cc1	104% (active)
COc1ccc(NC(=O)NNC(=O)c2ccc(-c3ccccc3)cc2)cc1	-26.8% (inactive)
COc1ccc(C(=O)Nn2c(SCC(=O)NCc3ccccc3)nc3ccccc3c2=O)cc1	18.4% (inactive)
CC1=Nc2cc(C(=O)NCC3CCCO3)ccc2Sc2ccc(Br)cc21 (stereo not given)	8.4% (inactive)
CCOC(=O)N1CCN(C(=O)c2ccc3c(c2)sc2nc(-c4ccc(OC)cc4)cn23)CC1	-15.5% (inactive)
NS(=O)(=O)c1cccc(NC(=O)CSc2nn(-c3ccccc3)c(=S)s2)c1	39.5% (inactive)
COC(=O)C1CCN(Cc2cn(-c3ccccc3)nc2-c2ccc3c(c2)OCO3)CC1	-55.9% (inactive)
O=C(COc1ccccc1)Nc1ccc(Cl)c(-c2nc3ncccc3o2)c1	-25.6% (inactive)
CCOc1ccc2cc(/C=C/C(=O)c3ccco3)c(Cl)nc2c1	1.7% (inactive)
CC1=CN2C(=N)/C(=C/c3ccc(Sc4ccc(C)cc4)o3)C(=O)N=C2S1	-6.2% (inactive)
COc1ccccc1N(C(C)=O)c1nc(C)cc(C)c1C#N	-33.1% (inactive)
CC(=O)OC(C(=O)NC1CCCCC1)c1ccc(Cl)c(Cl)c1 (stereo not given)	-34.6% (inactive)
C=CCc1cccc(/C=N/NC(=O)C(C)Nc2ccc(C)cc2)c1O (stereo not given)	30.7% (inactive)
COc1ccc(F)cc1S(=O)(=O)NCCN1CCOCC1	15.5% (inactive)
Cn1c(SCC(=O)NCCc2ccccc2)nnc1C1CCCCC1	-6.8% (inactive)
Cc1ccc2c(c1)c(N=O)c(O)n2Cc1ccc(Cl)cc1	31.7% (inactive)
COc1ccc2cc(CCl)c(Cl)nc2c1	70.1% (active)
O=C(CCl)Nc1cccc(CP(=O)(c2ccccc2)c2ccccc2)c1	106% (active)
CC(C)c1cccc(C(C)C)c1NC(=O)c1ccccc1	-17.6% (inactive)
COC(=O)CS(=O)(=O)c1cc(Br)cc2c1N(C(C)=O)CC2	-37.1% (inactive)
N#C/C(=C(/O)COC(=O)CCCNC(=O)c1ccc(Cl)cc1)c1nc2ccccc2[nH]1	86.4% (active)
CCSc1nsc(NC(=O)Nc2cccc(OC)c2)n1	52.2% (inactive)

SMILES	inhibition
CCCn1c(N)c(N(CCOC)C(=O)/C=C/c2cccc(Cl)c2)c(=O)[nH]c1=O	-16.5% (inactive)
Cc1ccc(C(=O)N/N=C\c2ccc([N+](=O)[O-])o2)cn1	13.2% (inactive)
COc1ccc(OC)c(/C=N\NC(=O)c2c(C)nc3cc(C)ccn23)c1	-8.5% (inactive)
Cc1ccc(-c2ccc(/C=C3\C(=O)ON=C3c3ccccc3)o2)c([N+](=O)[O-])c1	70.5% (active)
COCCn1c(=S)[nH]c2cc(C(=O)N3CCN(Cc4ccc5c(c4)OCO5)CC3)ccc2c1=O	-2.2% (inactive)
COc1cccc(NC(=O)CN2C(=O)COc3ccc(Cl)cc32)c1	26.8% (inactive)
O=C1N/C(=N\c2ccccn2)SC1Cc1ccc(Cl)cc1 (stereo not given)	103% (active)
Cc1ccc(C(NC(=O)NCCCN2CCOCC2)=C(Cl)Cl)cc1F	34.4% (inactive)
Cc1ccccc1OCC(=O)Nc1ccc2[nH]ncc2c1	-17.7% (inactive)
Cn1c(Sc2ccccc2Cl)c(C=O)c2ccccc21	41.9% (inactive)
CCN1C(=O)/C(=C\N(C(C)=O)c2ccccc2)OC1=S	55.5% (active)
COCCCNC(=O)C(=O)Nc1cc2c3c(c1)CCC(=O)N3CCC2	19.6% (inactive)
CCOC(=O)c1ccc(N/N=C/c2cc(Br)cc([N+](=O)[O-])c2O)cc1	97.2% (active)
C[C@]12C=CC(=O)C=C1CC[C@@H]1C2C(O)C[C@@]2(C)C1CC[C@]2(O)C(=O)COC(=O)CCC(=O)NC(CC(=O)O)C(=O)O (stereo not given in full)	-8.1% (inactive)
CC(=O)OC(C(=O)NC1CCCCC1)c1ccccc1F (stereo not given)	-33.2% (inactive)
CCCS(=O)(=O)N1CCC(C(=O)c2cccc(C(F)(F)F)c2)CC1	-5.7% (inactive)
NC(=O)c1nn(-c2ccc(Oc3ccccc3)cc2)c(=O)cc1O	-23.2% (inactive)
CCn1c(SC)nnc1-c1nnc(SC)n1CC	-5.7% (inactive)
Cc1ccc(NC(=O)c2ccc(CN3CCc4ccccc4C3)cc2)cc1	42.4% (inactive)
Cc1ccc2[nH]c(=O)c3cc(C(=O)NC(C)C)sc3c2c1	-4.6% (inactive)
CCCOc1c(Br)cc(/C=N/O)cc1OC	6% (inactive)
O=C(Cc1ccccc1)NCc1ccc(-n2cccc2)cc1	48.6% (active)
Cc1coc2cc3oc(=O)c(CC(=O)N[C@@H](CC(C)C)C(=O)O)c(C)c3cc12	-5.8% (inactive)
Cc1cc(C)c(S(=O)(=O)c2ccccc2)c(N2CCOCC2)n1	-15.6% (inactive)
Cc1ccc(-n2cc(C(=O)O)c(=O)cc2C)c(C)c1	-25.8% (inactive)

SMILES	inhibition
COc1cc(/C=N/c2oc(-c3ccccc3)cc2C#N)ccc1O	-15.3% (inactive)
CC(=O)N(c1ccc(Cl)cc1)c1cn(C(C)=O)c2ccccc12	-16.5% (inactive)
C1=Nc2c(Nc3ccccc3)ncnc2Oc2ccccc21	-21% (inactive)
Cc1cc(OCc2ccc(C(=O)n3cccn3)o2)ccc1Cl	-24.5% (inactive)
CCCSc1nsc(NC(=O)Nc2ccc(F)cc2F)n1	43% (inactive)
NC(=O)c1cc2ccc(O)cc2oc1=Nc1ccccc1	92.8% (active)
Cc1cc(OCCCCCn2ccnc2)cc(C)c1Cl	48% (active)
CC(/C=C\c1cccnc1)=C/C(=O)O	-5.6% (inactive) and -22.2% (inactive)
Cc1ccc(C(=O)Nc2cc3ccccc3oc2=O)cc1	85.5% (active)
C=CCSC1=NN2CCS(=O)(=O)N=C2S1	-14.6% (inactive)
COc1ccccc1NC(=O)c1ccccc1Nc1ccccc1	-5.4% (inactive)
CCc1cc2c(=O)[nH]c(-c3ccccn3)nc2s1	112% (active)
CCOC(=O)COn1c(=O)c(-c2ccccc2)[n+]([O-])c2ccccc21	0.2% (inactive)
CCN1CCN(C(=O)c2ccc(-c3nc4ccccc4s3)s2)CC1	-43.4% (inactive)
CC1Cc2ccccc2N1c1ncnc(N)c1[N+](=O)[O-] (stereo not given)	96.2% (active)
CCOC(=O)c1c(NC(=O)c2cccc(N3C(=O)CCC3=O)c2)sc2c1CCN(CC)C2	-16.7% (inactive)
COc1ccc(-c2nc(N3CCCC3)[nH]c(=O)c2C#N)cc1	-42.4% (inactive)
Cc1cc(C(F)F)n2nc(C(=O)Nc3cccc(C(F)(F)F)c3)nc2n1	-25.8% (inactive)
CCCCC(=O)N/N=C(/C)C1=C(C)C(C)(C)OC1=O	-20.4% (inactive)
COC(=O)c1sc(NC(=S)NC(=O)c2cccc(Br)c2)nc1C	25.2% (inactive)
Cc1ccc(CNc2nc(Cl)c(C#N)s2)cc1	63.4% (active)
Cc1cc(C(=O)NC2CCCCC2C)c2ccccc2n1 (stereo not given)	1.8% (inactive)
CCCNCc1cc(OC)c(OCC(=O)Nc2ccccc2)cc1Br	-23.4% (inactive)
CCN(CC)c1ncnnc1-c1ccccc1	-22.1% (inactive)
O=C(NNc1cc(Cl)ccc1Cl)C1CCC1	-7.1% (inactive)
